Results published in PubChem BioAssay (NCI).
This is part of a sample that, as a whole, favours compounds with a hit. Of some 83,000 tested, about 20% had one in any assay.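 Compound tested at a single concentration for 48 hours in 96-well plates; a percent growth value below 10 was scored as active.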 The source made the active and inactive calls.

test system: RXF 393 renal; experiment: NCI-60 one-dose screen, 48 h (100 = growth as untreated, 0 = no growth, -100 = all killed); details: 10 µM unless noted

Compound | growth
C=CC(=O)Nc1cccc(-c2nc(SC)nc(NCc3ccccc3)c2C#N)c1 | 21.9% (inactive)
COC(=O)c1cccc(NC(=O)c2ccc(-c3cccc(N)c3)o2)c1 | 102% (inactive)
N#Cc1c(-c2ccc(Cl)cc2)nc(N=Nc2c(O)[nH]c3ccc(Cl)cc23)nc1N1CCOCC1 | 95.7% (inactive)
N#CN1CCC[C@H]1C(=O)N1CCc2c(-c3[nH]nc4ncccc34)cccc21 | -19.7% (active)

test system: SF-268 CNS; experiment: as above; details: 10 µM unless noted

Compound | growth
Nc1ccc(S(=O)(=O)O)c2ccc(N=Nc3ccc(N=Nc4ccc(S(=O)(=O)O)cc4)c4ccccc34)c(O)c12 | 101% (inactive)
CSc1ccc(-c2n[nH]nc2-c2cc3ccccc3s2)cc1 | 54.3% (inactive)
COc1ccc(C(=O)COc2ccc(/C=C3\COc4ccc(OC)cc4C3=O)cc2)cc1 | 112% (inactive)
COc1cc(C=Nc2oc(-c3ccccc3)c(-c3ccccc3)c2C#N)cc(CN2CCCCC2)c1O | 94.9% (inactive)
O=C1CC[C@H](c2ccc(O)c3c2C(=O)[C@@H]2O[C@@H]2C3=O)c2cccc(O)c21 | 84.4% (inactive)
C#CC(F)(F)[C@]1(O)CC[C@H]2[C@@H]3CCC4=CC(=O)CCC4=C3[C@@H](c3ccc(C(C)=O)cc3)C[C@@]21C | 36.3% (inactive)
O=C(Cc1ccccc1Nc1c(Cl)cccc1Cl)NN1C(=O)/C(=C/c2ccc(Br)cc2)SC1=S | 96.8% (inactive)
Cc1nn(-c2cc(=O)[nH]c3ccccc23)c(N)c1C#N | 97.7% (inactive)
CCn1c(Cc2ccccc2Nc2c(Cl)cccc2Cl)nnc1SCC(=O)NN1C(=O)/C(=C/c2cc(OC)c(O)c(OC)c2)SC1=S | 36.4% (inactive)
Cc1cc(C)nc(SC2=C(Nc3cc(Cl)ccc3O)C(=O)N(Cc3ccccc3)C2=O)n1 | 93.8% [30 µM] (inactive)
CCN(CC)c1ccc(/C=N\NC(=O)/C=C/C=C/c2ccc3c(c2)OCO3)c(O)c1 | 33.7% (inactive)
N#Cc1cnn(-c2nc3c(Cl)cccc3s2)c1N | 87% (inactive)
COc1ccc(S(=O)(=O)N2CC3(COC3)C2)cc1NC(=O)c1[nH]c(C)c2c1CCCCC2=O | 78.1% (inactive)
Cn1cc(C(=O)c2nc(-c3c[nH]c4ccc(F)cc34)no2)c2cc(F)ccc21 | 96% (inactive)
O=C1C=C(OCC=C(Cl)Cl)C(=O)c2ccccc21 | 94.4% (inactive)
Cc1cc(C)nc(SC2=C(Nc3cccc(Cl)c3)C(=O)N(Cc3ccccc3)C2=O)n1 | 66.8% [30 µM] (inactive)
O=c1cc(CSc2nnc(-c3ccc(F)cc3)o2)c2ccc3ccccc3c2o1 | 96.4% (inactive)
CCCn1c(=O)[nH]c(N)c([C@H]2c3ccccc3Oc3[nH]c(=O)n(CCC)c(=O)c32)c1=O | 94.4% (inactive)
O=C(CCN1C(=O)/C(=C/c2ccc(Cl)cc2)SC1=S)NCCCN1CCOCC1 | 95.7% (inactive)
Cc1nc2ccccc2n1C(=O)C[C@@H]1NC(=S)NC1=O | 95.1% (inactive)

Compound | growth
O=C(N=Nc1c(O)[nH]c2ccc(Br)cc12)c1cc(-c2ccccc2)on1 | 100% (inactive)
C=C(C)C(=O)Nc1ccc(NC(C)C)cc1 | 107% (inactive)
CC(O)CN1CC(O)=C(c2nc3ccccc3s2)C1=N (stereo not drawn) | 108% (inactive)
O=c1c2c3c(sc2nc(N/N=C/c2cn(-c4ccccc4)nc2-c2ccc(Cl)cc2)n1Cc1ccccc1)CCCC3 | 91.8% (inactive)
COc1cccc(-c2nn(C(C)(C)C)cc2-c2ccnc(NCCCNS(=O)(=O)c3ccc(C)cc3)c2)c1 | 105% (inactive)
CSc1nc(Nc2cccc(NC(=O)CCl)c2)c(C#N)c(-c2cccc([N+](=O)[O-])c2)n1 | 34% (inactive)
CSc1nc(Nc2cccc(NC(=O)/C(C#N)=C/c3c(Cl)cccc3Cl)c2)c(C#N)c(-c2cccc([N+](=O)[O-])c2)n1 | 59.6% (inactive)
COc1ccc(-c2nc3ccc(-c4nc5ccc(N6CCN(c7ccccc7)CC6)cc5[nH]4)cc3[nH]2)cc1OC | 11.4% (inactive)
COc1ccc(CCNc2nc3c(c(=O)n(Cc4ccc(Br)cc4)c(=O)n3C)n2C)cc1OC | 92.6% (inactive)
C=CCSSc1ncnc2c1ncn2C1OC(CO)C(O)C1O (stereo not drawn) | 28% (inactive)
Cc1ccc(NC(=O)C2CCC(CN3CCN(C)CC3)CC2)cc1Nc1nccc(-c2cccnc2)n1 (stereo not drawn) | 100% (inactive)
COc1cc(/C=C/c2cc(O)c3cc(C(C)=O)c(=O)oc3c2)cc2c1O[C@]1(C)CC[C@@H](O)C(C)(C)[C@H]1C2 | 35.8% (inactive)
C=CC(=O)Nc1cccc(Nc2nc(SC)nc(-c3cccc([N+](=O)[O-])c3)c2C#N)c1 | 74.8% (inactive)
N#C/C(=C\c1ccc(-c2cc(C(F)(F)F)ccc2Cl)o1)c1nc(-c2ccco2)cs1 | 99.7% (inactive)
COCCNc1ccc2c3c(cccc13)C(=O)N(CCN(C)C)C2=O | 26.3% (inactive)
C=CC(=O)Nc1cccc(-c2nc(SC)nc(NCc3ccccc3)c2C#N)c1 | 49% (inactive)
COC(=O)c1cccc(NC(=O)c2ccc(-c3cccc(N)c3)o2)c1 | 100% (inactive)
N#Cc1c(-c2ccc(Cl)cc2)nc(N=Nc2c(O)[nH]c3ccc(Cl)cc23)nc1N1CCOCC1 | 95.8% (inactive)
N#CN1CCC[C@H]1C(=O)N1CCc2c(-c3[nH]nc4ncccc34)cccc21 | 7.17% (active)
